Results taken from the supplement of paper PMC6555819.

The sequences below were run on PPARg DBDmut:RXRa IVT, anti-PPARg (DBD mutation: PPARg1 K132A/R137A, NR concentration 270 nM, RXRa partner concentration 90 nM) (assay: PBM binding z-score (relative to random genomic background probes); higher = stronger binding; sequences stand for … in GC…GCGATTGACAGCGTAGAATGAAGG).
In short: (§1)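 Regression normalization was applied to scanned fluorescence from custom Agilent 4×180K protein-binding microarrays. Before scanning, arrays were incubated 1 h with ligand-free nuclear receptor dimers, and binding was detected with antibodies against each partner (one per run). Binding z-scores use the random background probes as reference.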

Q: CCTAGTTGGTCAGCAGGTCACACACCGGATATGA was tested. Which PBM binding z-score did it give?
A: -0.32

Q: How did the PBM binding z-score turn out when TGAAGGAGGTTAAAGATCAGGGAACGTGGCGTCG was run?
A: 0.183

Q: With GCTAGCAGGCCAATTGGGTCACTCAATGACGGGC as the sequence, how does the PBM binding z-score read?
A: -0.977

Q: With TCAGACTGGTGAAGGTAACTCAGGTACGCAGTCG as the sequence, how does the PBM binding z-score read?
A: -0.324

Q: With CAGCCTAGGTCACGGCCAGTATAGGAGGAACGTT as the sequence, how does the PBM binding z-score read?
A: 0.0261

Q: How did the PBM binding z-score turn out when CTCGAAAGGTCGTGCTCAGGTGAGTAAACCAAAC was run?
A: 0.213

Q: For GCTTGAAGATCAAGGTTAAGAAAGACTAAGCTAA, which PBM binding z-score is on record?
A: 0.0638

Q: With CCTAGCAGGCCGGGGTCACTCAAGCATTTCGCTT as the sequence, how does the PBM binding z-score read?
A: -1.3

Q: How did the PBM binding z-score turn out when CAGCCTAGGTCAGGGCCACTATAGGAGGAACGTT was run?
A: -0.722

Q: With CCGACTGGAGCAAAGGTTACCATACTCAGTACGA as the sequence, how does the PBM binding z-score read?
A: -0.17

Q: For TGAATGAGGTTATAAGATCTGGGAACGTTGCAAA, which PBM binding z-score is on record?
A: 0.727

Q: Which PBM binding z-score does the source give for GATACAGGGTCAGCTAGAGGCCAGGGTATGGAAA here?
A: 0.352

Q: ACACACAGGTGATGAAGGTAACTCAGGCTATCAT was tested. Which PBM binding z-score did it give?
A: 0.73

Q: AGCTCTAGGTAAAGATAGTTCAGTGAATGCAAAT was tested. Which PBM binding z-score did it give?
A: 0.745

Q: CCTACTGGGCCAAAAAGGTCAATGATGCCGATAA was tested. Which PBM binding z-score did it give?
A: 0.0987

Q: GCTCGGACGACAAGGTCAGAGCTTTGTCCGTAGA was tested. Which PBM binding z-score did it give?
A: -1.38

Q: Which PBM binding z-score does the source give for GGAACGAGGGCAAAGTTGATAGCTTCTGTCGACG here?
A: 0.574

Q: For ATATGTGGGTTACATCCGGGTCATTCAGGCTATG, which PBM binding z-score is on record?
A: 2.1

Q: Which PBM binding z-score does the source give for CGAACTAGGTCATTGACAGGACTGTGAATAGTAA here?
A: 2.42

Q: Which PBM binding z-score does the source give for TGAATGAGGTTATAAGATTAGGGAACGTTGCAAA here?
A: 0.868

Q: Which PBM binding z-score does the source give for GCTAGTTGCTCAGTAAAAGGTCACACACCGGTCG here?
A: -0.262

Q: For TTACCAAGGTGAGCTGAGGTCGTTAATCCAACTC, which PBM binding z-score is on record?
A: -0.772

Q: Which PBM binding z-score does the source give for ACAGACAGGTGAGTGAAGGTAACTCATCTGGACG here?
A: 0.131

Q: How did the PBM binding z-score turn out when GCGACTGGGGCATCAGCAGGTTATCATAACTTAA was run?
A: -0.424

Q: ACTATTAGTTGACTTAGGGTAACCGATACGACGC was tested. Which PBM binding z-score did it give?
A: 1.67

Q: TCTCGGAGGACAGGAAGGTCAGAGCTTTCCAGAG was tested. Which PBM binding z-score did it give?
A: -1.38

Q: Which PBM binding z-score does the source give for CTGCCTAGGTCAGGGCCAGTATAGGAGGAACGTT here?
A: -0.75

Q: With TGAATGAGGTTATAAAATCAGGGAACGTTGCAAA as the sequence, how does the PBM binding z-score read?
A: 1.21

Q: ACAGACAGGTGATGAAGGTGACTCAGGCTATCAT was tested. Which PBM binding z-score did it give?
A: 0.651

Q: How did the PBM binding z-score turn out when CGACCAAGGTCATAGGAGGTCAGTGAAGACAGAT was run?
A: 0.399

Q: GTTACAGGGTCAGCTAGAGGCCAGAGTATGGAAA was tested. Which PBM binding z-score did it give?
A: 0.0715

Q: For CCTTACGGGTCACTGACAGGTTATACCATTTGGA, which PBM binding z-score is on record?
A: 0.775

Q: ATCTCTAGGTAAAGTTCAGTGAGAGATCGATAGA was tested. Which PBM binding z-score did it give?
A: 1.04

Q: Which PBM binding z-score does the source give for ATCTCTAGGTAACAAATTCAGTGAAAGAGAGGAC here?
A: 1.67

Q: CGTCCAAGGTCAAGGTCAGTGTAAGAGACTCGAA was tested. Which PBM binding z-score did it give?
A: 2.06

Q: For CGTACAAGGTCAGAGAGGTCAGTGAATGCCGAGT, which PBM binding z-score is on record?
A: 1.15

Q: How did the PBM binding z-score turn out when ACTTACGGGTAAACGAGGTTATAGCACGCGTATA was run?
A: -0.07

Q: With GCTGCTAGGTCAGGTGGGTCAGCTAACGGGTACG as the sequence, how does the PBM binding z-score read?
A: 0.103

Q: For CCTACTGTGCCACGAAAGGTCATTGATTCAGTGA, which PBM binding z-score is on record?
A: 0.906

Q: CCTGCTAGGTCAATGGTCAGCAAAAGCAGCTCGC was tested. Which PBM binding z-score did it give?
A: -0.42

Each sequence was assayed on PPARg DBDmut IVT, anti-PPARg (DBD mutation: PPARg1 K132A/R137A, NR concentration 270 nM) in the same assay as above.
In short: as §1

Q: With CCTAGTTGGTCAGCAGGTCACACACCGGATATGA as the sequence, how does the PBM binding z-score read?
A: 0.126

Q: With TGAAGGAGGTTAAAGATCAGGGAACGTGGCGTCG as the sequence, how does the PBM binding z-score read?
A: -0.165

Q: Which PBM binding z-score does the source give for GCTAGCAGGCCAATTGGGTCACTCAATGACGGGC here?
A: -0.884

Q: How did the PBM binding z-score turn out when TCAGACTGGTGAAGGTAACTCAGGTACGCAGTCG was run?
A: -0.759

Q: With CAGCCTAGGTCACGGCCAGTATAGGAGGAACGTT as the sequence, how does the PBM binding z-score read?
A: -0.166

Q: Which PBM binding z-score does the source give for CTCGAAAGGTCGTGCTCAGGTGAGTAAACCAAAC here?
A: 0.0254

Q: GCTTGAAGATCAAGGTTAAGAAAGACTAAGCTAA was tested. Which PBM binding z-score did it give?
A: -0.723

Q: For CCTAGCAGGCCGGGGTCACTCAAGCATTTCGCTT, which PBM binding z-score is on record?
A: -0.709

Q: How did the PBM binding z-score turn out when CAGCCTAGGTCAGGGCCACTATAGGAGGAACGTT was run?
A: -1.19

Q: With CCGACTGGAGCAAAGGTTACCATACTCAGTACGA as the sequence, how does the PBM binding z-score read?
A: 0.137

Q: For TGAATGAGGTTATAAGATCTGGGAACGTTGCAAA, which PBM binding z-score is on record?
A: -0.0307

Q: GATACAGGGTCAGCTAGAGGCCAGGGTATGGAAA was tested. Which PBM binding z-score did it give?
A: -0.589

Q: ACACACAGGTGATGAAGGTAACTCAGGCTATCAT was tested. Which PBM binding z-score did it give?
A: 0.679

Q: With AGCTCTAGGTAAAGATAGTTCAGTGAATGCAAAT as the sequence, how does the PBM binding z-score read?
A: 0.441

Q: How did the PBM binding z-score turn out when CCTACTGGGCCAAAAAGGTCAATGATGCCGATAA was run?
A: -0.775

Q: For GCTCGGACGACAAGGTCAGAGCTTTGTCCGTAGA, which PBM binding z-score is on record?
A: -1.46

Q: How did the PBM binding z-score turn out when GGAACGAGGGCAAAGTTGATAGCTTCTGTCGACG was run?
A: 0.0846

Q: Which PBM binding z-score does the source give for ATATGTGGGTTACATCCGGGTCATTCAGGCTATG here?
A: 2.31

Q: How did the PBM binding z-score turn out when CGAACTAGGTCATTGACAGGACTGTGAATAGTAA was run?
A: 3.75

Q: TGAATGAGGTTATAAGATTAGGGAACGTTGCAAA was tested. Which PBM binding z-score did it give?
A: 0.168

Q: GCTAGTTGCTCAGTAAAAGGTCACACACCGGTCG was tested. Which PBM binding z-score did it give?
A: 0.0665

Q: For TTACCAAGGTGAGCTGAGGTCGTTAATCCAACTC, which PBM binding z-score is on record?
A: -1.04

Q: With ACAGACAGGTGAGTGAAGGTAACTCATCTGGACG as the sequence, how does the PBM binding z-score read?
A: -0.119

Q: With GCGACTGGGGCATCAGCAGGTTATCATAACTTAA as the sequence, how does the PBM binding z-score read?
A: -0.757

Q: How did the PBM binding z-score turn out when ACTATTAGTTGACTTAGGGTAACCGATACGACGC was run?
A: 1.36

Q: For TCTCGGAGGACAGGAAGGTCAGAGCTTTCCAGAG, which PBM binding z-score is on record?
A: -1.7

Q: Which PBM binding z-score does the source give for CTGCCTAGGTCAGGGCCAGTATAGGAGGAACGTT here?
A: -0.806

Q: How did the PBM binding z-score turn out when TGAATGAGGTTATAAAATCAGGGAACGTTGCAAA was run?
A: 0.504

Q: For ACAGACAGGTGATGAAGGTGACTCAGGCTATCAT, which PBM binding z-score is on record?
A: 0.382

Q: CGACCAAGGTCATAGGAGGTCAGTGAAGACAGAT was tested. Which PBM binding z-score did it give?
A: -0.258

Q: With GTTACAGGGTCAGCTAGAGGCCAGAGTATGGAAA as the sequence, how does the PBM binding z-score read?
A: -0.0967

Q: For CCTTACGGGTCACTGACAGGTTATACCATTTGGA, which PBM binding z-score is on record?
A: 0.106

Q: Which PBM binding z-score does the source give for ATCTCTAGGTAAAGTTCAGTGAGAGATCGATAGA here?
A: 0.672

Q: ATCTCTAGGTAACAAATTCAGTGAAAGAGAGGAC was tested. Which PBM binding z-score did it give?
A: 1.65

Q: CGTCCAAGGTCAAGGTCAGTGTAAGAGACTCGAA was tested. Which PBM binding z-score did it give?
A: 0.0248

Q: For CGTACAAGGTCAGAGAGGTCAGTGAATGCCGAGT, which PBM binding z-score is on record?
A: 1.93

Q: With ACTTACGGGTAAACGAGGTTATAGCACGCGTATA as the sequence, how does the PBM binding z-score read?
A: 0.0677

Q: How did the PBM binding z-score turn out when GCTGCTAGGTCAGGTGGGTCAGCTAACGGGTACG was run?
A: -0.61

Q: For CCTACTGTGCCACGAAAGGTCATTGATTCAGTGA, which PBM binding z-score is on record?
A: 0.678

Q: How did the PBM binding z-score turn out when CCTGCTAGGTCAATGGTCAGCAAAAGCAGCTCGC was run?
A: -0.782
